JMJD2A Tudor: inhibitors of human JMJD2A Tudor domain; AlphaScreen JMJD2A-Tudor / H3K4me3 peptide binding; AID 504339; O75164; Potency, µM (top dose mostly 114 µM), inactives show at the highest dose activity change, negative = inhibition, actives largely listed as inhibitors; actives 4.4% (n = 390,000); note: % is set by controls: 0 for no effect and ±100 for the full control effect; nearly all actives have a fitted effect of over 50% in size
Sfp PPTase inh: blocks B. subtilis Sfp PPTase activity | Q9F4F7 | Biochemical Sfp PPTase activity, qHTS | Potency, µM, for inactives: largest response in the series, negative = inhibition, actives largely listed as inhibitors | actives 3.5% (n = 310,000);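 note: the enzyme is Sfp with the accession as filed and its product quenches rhodamine fluorescence; 0% = enzyme reaction without inhibitor and -100% = no enzyme wells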
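Fluorescence-quenching assay with 15 nM Sfp, 5 uM rhodamine-CoA and 12.5 uM BHQ-2-labelled ybbR peptide in pH 7.6 Hepes/MgCl2 buffer. Enzyme was pre-incubated with compound for 15 min at room temperature. Rate was taken from the 30-min fluorescence change (525/598 nm).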
HP1b binding inh: HP1-beta chromodomain-methylated histone interaction inhibition. AID 540317. Potency, µM (top dose mostly 114 µM), for the others: at the top dose activity change, negative = inhibition, actives largely listed as inhibitors. actives 0.56% (n = 390,000). AlphaScreen HP1-beta / biotin-H3K9me3 peptide binding. P83916; note: nearly all actives have a fitted effect of over 70% in size
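Compound inhibition of the preformed complex between 50 nM HP1-beta and 50 nM biotinylated H3K9me3 peptide was read by AlphaScreen. Buffer was PBS pH 7.4 with 0.01% Tween-20. Incubations ran 30 min at room temperature, with 10 ug/mL donor/acceptor beads.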
G9a block: inhibitors of human histone lysine methyltransferase G9a; Potency, µM (series often up to 102 µM), inactives show at the highest dose activity, negative = inhibition, hits mostly inhibitors; AID 504332; Q96KQ7; actives 8.8% (n = 350,000); G9a H3K9 monomethylation, AlphaScreen, 2 h; note: % is set by controls: 0 for no effect and ±100 for the full control effect; nearly all actives have a fitted effect of over 75% in size
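Step 1: enzyme (final 20 nM) with compound, 15 min RT. Step 2: substrate peptide 500 nM and SAM 20 uM, 2 h RT. Step 3: anti-H3K9me1 antibody and AlphaScreen beads, 10 min, then plate read.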
L3MBTL1 block: blocks human L3MBTL1 | Q9Y468 | AlphaScreen L3MBTL1–H3K9me1 peptide binding | Potency, µM (titrated, usually from 57.1 µM), for the others: at the highest dose activity, negative = inhibition, usual class: inhibitors | actives 0.66% (n = 230,000) | AID 485360; note: % is set by controls: 0 for no effect and ±100 for the full control effect; nearly all actives have a fitted effect of over 60% in size
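First, the protein-peptide complex forms for 30 min at room temperature (L3MBTL1 50 nM, biotinylated H3K9me1 peptide 75 nM). Next, compounds are pin-transferred and incubated 30 min. Finally, AlphaScreen beads are added and read after 30 min.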
BAZ2B block: inhibitors of human BAZ2B bromodomain; AID 504333; actives 4.4% (n = 360,000); Potency, µM (series often up to 114 µM), for inactives: at the top dose activity change, negative = inhibition, most hits filed as inhibitors; AlphaScreen BAZ2B-H3K14Ac peptide displacement; note: % is set by controls: 0 for no effect and ±100 for the full control effect; nearly all actives have a fitted effect of over 60% in size
Target sequence (Q9UIF8 whole entry, looked up): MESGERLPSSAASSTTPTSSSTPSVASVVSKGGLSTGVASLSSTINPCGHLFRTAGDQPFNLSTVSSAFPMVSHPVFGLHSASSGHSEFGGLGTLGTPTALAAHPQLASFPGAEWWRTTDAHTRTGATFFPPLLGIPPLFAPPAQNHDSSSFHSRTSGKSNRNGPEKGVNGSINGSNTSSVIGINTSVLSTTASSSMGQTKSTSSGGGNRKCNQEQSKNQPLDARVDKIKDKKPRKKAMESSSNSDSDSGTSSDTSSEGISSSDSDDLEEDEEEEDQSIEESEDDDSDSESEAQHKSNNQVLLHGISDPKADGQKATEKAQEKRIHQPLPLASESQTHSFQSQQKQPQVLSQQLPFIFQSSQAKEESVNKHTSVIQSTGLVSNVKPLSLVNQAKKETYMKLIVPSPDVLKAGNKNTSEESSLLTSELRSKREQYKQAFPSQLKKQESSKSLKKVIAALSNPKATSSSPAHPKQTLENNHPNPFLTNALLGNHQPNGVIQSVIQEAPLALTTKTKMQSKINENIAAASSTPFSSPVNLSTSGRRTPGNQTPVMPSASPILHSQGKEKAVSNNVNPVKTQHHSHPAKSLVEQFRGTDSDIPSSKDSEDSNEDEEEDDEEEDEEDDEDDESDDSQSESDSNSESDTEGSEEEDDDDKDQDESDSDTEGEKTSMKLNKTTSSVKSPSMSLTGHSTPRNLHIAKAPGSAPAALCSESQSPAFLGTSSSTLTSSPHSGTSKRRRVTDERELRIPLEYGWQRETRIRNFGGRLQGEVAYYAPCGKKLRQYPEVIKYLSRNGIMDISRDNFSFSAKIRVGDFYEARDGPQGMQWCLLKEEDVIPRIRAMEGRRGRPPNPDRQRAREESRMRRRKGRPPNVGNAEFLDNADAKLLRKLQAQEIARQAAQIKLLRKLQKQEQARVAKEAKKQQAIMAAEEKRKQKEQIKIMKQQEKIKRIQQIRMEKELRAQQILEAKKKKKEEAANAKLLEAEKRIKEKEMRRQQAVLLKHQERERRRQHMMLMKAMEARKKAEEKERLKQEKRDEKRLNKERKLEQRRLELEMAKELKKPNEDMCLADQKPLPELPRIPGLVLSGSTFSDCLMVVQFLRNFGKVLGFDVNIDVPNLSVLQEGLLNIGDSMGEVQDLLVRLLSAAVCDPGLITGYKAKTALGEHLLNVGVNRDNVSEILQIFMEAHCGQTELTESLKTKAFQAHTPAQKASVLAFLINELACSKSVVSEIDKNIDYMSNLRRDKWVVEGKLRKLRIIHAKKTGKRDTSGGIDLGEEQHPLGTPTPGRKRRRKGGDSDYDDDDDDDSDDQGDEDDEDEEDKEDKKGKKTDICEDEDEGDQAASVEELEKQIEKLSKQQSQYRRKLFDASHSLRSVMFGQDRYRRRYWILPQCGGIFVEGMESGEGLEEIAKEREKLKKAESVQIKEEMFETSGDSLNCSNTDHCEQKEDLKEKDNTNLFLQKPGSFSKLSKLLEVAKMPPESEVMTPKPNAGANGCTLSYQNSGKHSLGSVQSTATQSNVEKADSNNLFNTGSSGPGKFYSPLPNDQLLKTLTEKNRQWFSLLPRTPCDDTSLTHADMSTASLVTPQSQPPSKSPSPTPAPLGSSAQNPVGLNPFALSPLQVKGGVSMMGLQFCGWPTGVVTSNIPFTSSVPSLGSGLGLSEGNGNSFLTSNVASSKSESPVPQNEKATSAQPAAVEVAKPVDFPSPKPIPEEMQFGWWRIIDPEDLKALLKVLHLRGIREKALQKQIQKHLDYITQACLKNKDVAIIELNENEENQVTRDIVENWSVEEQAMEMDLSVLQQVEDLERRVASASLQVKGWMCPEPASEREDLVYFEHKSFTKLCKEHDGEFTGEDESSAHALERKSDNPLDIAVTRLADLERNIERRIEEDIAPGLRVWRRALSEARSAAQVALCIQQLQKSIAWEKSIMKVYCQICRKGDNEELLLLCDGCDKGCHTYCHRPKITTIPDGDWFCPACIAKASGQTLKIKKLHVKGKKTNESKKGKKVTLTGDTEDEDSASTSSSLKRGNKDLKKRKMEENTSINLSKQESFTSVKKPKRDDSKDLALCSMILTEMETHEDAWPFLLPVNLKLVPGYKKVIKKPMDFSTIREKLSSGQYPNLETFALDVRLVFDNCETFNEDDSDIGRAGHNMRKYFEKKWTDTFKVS
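In this displacement format the biotinylated H3(5-23) peptide acetylated at Lys14 serves as ligand at 50 nM, with BAZ2B at 50 nM in PBS pH 7.4 containing 0.01% Tween-20. Donor and acceptor beads are 10 ug/mL final.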
Numbers without * were called inactive; ? = inconclusive; nt = no result given; [ ] = another dose, or the depositor's remark. A selection: hits, their analogues and other compounds. The true share with any hit is near 12%. Calls come from the whole dose curve; as a rule, active = well fitted curve in the direction sought with a large enough effect; inconclusive = small, poorly fitted or top-dose-only effect, or another doubt; inactive = no such curve, though single readings can be large; an effect the other way counts as inactive or inconclusive. Potency is the fitted concentration of half-maximal effect.

SMILES	JMJD2A Tudor	Sfp PPTase inh	HP1b binding inh	G9a block	L3MBTL1 block	BAZ2B block
CC1(C)CC(=O)c2cc(-c3nc(-c4ccc(F)cc4)cs3)c(=O)[nH]c2C1	?	nt	33.8%	1.26µM*	nt	70.8µM*
CC(=O)Nc1cccc(/C(C)=N/NS(=O)(=O)c2ccccc2)c1	-8.4%	13.1%	37.0%	-44.1%	5.2%	-18.8%
COc1ccc(S(N)(=O)=O)cc1C(=O)NC1CCCc2ccccc21 (stereo unspecified)	-18.1%	2.6%	9.8%	-9.8%	nt	12.4%
COc1ccc(-n2c(=S)[nH]c3cc(C(=O)NCCCN4CCOCC4)ccc3c2=O)cc1OC	22.4µM*	-22.0%	33.8%	35.5µM*	nt	?
CCOC(=O)C1CCCN(C(=O)C(=O)c2cn(CC(=O)N3CCOCC3)c3ccccc23)C1 (stereo unspecified)	-0.7%	3.1%	18.0%	18.6%	nt	-12.5%
COc1ccc(N2C(=S)N(C(=O)c3ccccc3)C(=Nc3ccccc3)C2=Nc2ccccc2)cc1	?	nt	-53.2%	nt	nt	nt
COC(=O)c1c(C)[nH]c(/C=N/Nc2ccccc2)c1C	?	-3.0%	-2.4%	25.1µM*	-4.2%	?
NNC(=O)COc1cccc2cccnc12	-3.8%[11.4 µM]	1.5%	44.0%	-15.9%[59 µM]	4.7%	-4.8%
COc1ccc(OC)c(Nc2nc(-c3sc(N)nc3C)cs2)c1	50.1µM*	8.91µM*	?	31.6µM*	-28.7%	44.7µM*
O=S(=O)(c1cccc(C(F)(F)F)c1)N1CCN(c2nc(-c3cccs3)nc3cc(Cl)ccc23)CC1	-21.2%	nt	37.6%	nt	nt	nt
CCc1nn2c(=O)cc(COc3ccc(/C=C4\C(=N)N5N=C(CC(C)C)SC5=NC4=O)cc3)nc2s1	44.7µM*	-4.4%	8.9%	15.0%[59 µM]	nt	?
COc1ccc(CCC(=O)Nc2ccc3c(c2)OCO3)cc1OC	-22.1%	1.2%	-16.4%	4.9%[59 µM]	nt	1.0%
Clc1ccc(-c2csc(=Nc3ccccc3)n2Cc2ccc3c(c2)OCO3)cc1	?	nt	?	12.6µM*	nt	?
O=C(O)c1ccccc1N=Nc1c(O)[nH]c2ccc([N+](=O)[O-])cc12	?	-16.4%	70.8µM*	25.1µM*	nt	50.1µM*
S=c1[nH]c2ccccc2n2c(=S)[nH]nc12	22.4µM*	-21.8%	19.1%	1.78µM*	nt	50.1µM*
Cc1ccc(O)c(/C=N/NC(=O)CN2CCCC2)c1	70.8µM*	8.0%	54.7%	26.7%	?	50.1µM*
COC(=O)c1cccc(C(=O)N2CCCC(Nc3ccc(C)c(C)c3)C2)c1 (stereo unspecified)	-31.6%	6.5%	8.6%	50.1µM*	nt	?
Cc1ccc(S(=O)(=O)N/N=C/c2cc([N+](=O)[O-])ccc2O)cc1[N+](=O)[O-]	?	?	-14.1%	50.1µM*	-27.5%	?
COc1ccc(C2c3c(n(CCc4ccccc4)cnc3=N)Oc3ccc4ccccc4c32)cc1OC (stereo unspecified)	56.2µM*	nt	nt	nt	nt	nt
COc1ccc(-c2cc(C(F)(F)F)c(C#N)c(SCC(=O)Nc3ccccc3F)n2)cc1	7.6%	nt	41.9%	22.8%[59 µM]	nt	12.8%
CCOC(=O)NC(=O)CSc1nnnn1-c1ccccc1	-3.4%	6.9%	31.8%	-7.6%[59 µM]	-0.6%	3.6%
Cc1c(C)n(CCN(C)C)c2ccc(C(=O)OCCN(C)C)cc12	-7.4%	2.2%	9.1%	14.1µM*	nt	-26.2%
Cc1[nH]c(=O)cc2ccccc12	4.5%	10.2%	54.1%	25.1µM*	-2.6%	-29.1%
COc1cc(C)ccc1OCCOc1c(C)cc(Cl)cc1Cl	71.2%	-8.4%	201.6%	40.8%[59 µM]	56.7%	100.8%
CCn1c(SCC(=O)NNC(=S)Nc2ccccc2)nnc1-c1ccc(Cl)cc1	-10.1%	12.7%	33.8%	20µM*	3.8%	1.1%
SMILES	JMJD2A Tudor	Sfp PPTase inh	HP1b binding inh	G9a block	L3MBTL1 block	BAZ2B block
C=CCSc1n[nH]c2nc3c(c(=O)n12)C1(CCCC1)Cc1ccccc1-3	-10.2%	20.6%	38.5%	50.1µM*	-0.2%	11.5%
O=C1/C(=C\c2ccccn2)SC(=S)N1c1ccc(S(=O)(=O)Nc2nccs2)cc1	17.8µM*	56.2µM*	?	nt	nt	50.1µM*
CCCN1CNc2c(c(=O)[nH]c(=S)n2CCc2ccccn2)C1	-2.7%	nt	17.7%	nt	nt	nt
O=C(c1cc2c(s1)-c1ccccc1S(=O)(=O)C2)N1CCN(Cc2ccccc2)CC1	-22.7%	11.8%	36.4%	?	nt	-3.7%
Cc1ccc(Nc2nnc(SCn3nnc4ccccc4c3=O)s2)cc1	-20.4%	-9.3%	4.2%	-9.8%[59 µM]	nt	-7.2%
COC(=O)C1C[C@@H]2C3=C(C(=O)[C@@](C)(NC(=O)c4ccccc4)C3[C@H](C(=O)OC)C1)[C@H](C)n1c(=O)n(-c3ccccc3)c(=O)n12 (stereo partly specified)	-1.4%	-8.9%	16.9%	nt	nt	nt
COc1ccc(N2CCN(C(=O)COC(=O)Cc3c(F)cccc3Cl)CC2)cc1	?	nt	-13.1%	50.1µM*	-2.6%	?
COc1ccccc1Nc1ncc2c(n1)CCN(CC(C)C)C2	-14.2%	nt	10.6%	7.2%[59 µM]	nt	-13.7%
CC(C(=O)NNS(=O)(=O)c1cccc(C(F)(F)F)c1)n1nnc(N2CCOCC2)n1 (stereo unspecified)	14.1µM*	8.4%	15.5%	31.6µM*	5.1%	-16.4%
S=c1[nH]nc(-c2ccncc2)n1CC1CCCO1 (stereo unspecified)	44.7µM*	?	-10.2%	?	-5.3%	-8.0%
Cc1ccccc1NC1=CC(=O)CC(C)(C)C1	8.8%	-1.5%	4.9%	18.4%[59 µM]	4.3%	1.9%
CCOC(=O)NC(=O)CSc1nc(-c2ccc(C)c(C)c2)cn1-c1ccccc1	?	-14.4%	?	7.94µM*	-21.1%	35.5µM*
O=[N+]([O-])c1cccnc1Sc1ccc(Cl)cc1	56.2µM*	-1.9%	?	44.7µM*	nt	31.6µM*
COc1ccc(NC(=O)CSc2nnc(-c3ccoc3C)n2CCc2ccccc2)cc1	-27.4%	4.8%	-2.9%	12.1%[2.33 µM]	nt	?
CCn1c(SCC(=O)NC2CCCCC2)nnc1C(C)NC(=O)c1ccccc1F (stereo unspecified)	3.5%	13.1%	67.2%	14.5%[59 µM]	nt	11.2%
N[C@H](CO)Cc1cnc[nH]1	nt	-16.0%	nt	nt	nt	nt
COc1ccc(CCNC(=O)/C(C#N)=C2\N=C(NC(=O)c3ccco3)c3ccccc32)cc1	-18.2%	6.0%	14.8%	-10.4%	-5.0%	-3.5%
COc1cc(C(=O)NCC(=O)OCC(=O)Nc2nnc(-c3ccccc3)o2)cc(OC)c1OC	22.4µM*	nt	11.5%	-4.3%[59 µM]	5.1%	?
COc1ccc(C(=O)N/N=C/c2ccccn2)cc1OC	?	?	7.3%	3.5%	nt	?
COc1cc2c(cc1OC)CN(CC(=O)Nc1ccc(Cl)c(S(=O)(=O)N(C)C)c1)CC2	nt	9.4%	nt	44.7µM*	-10.4%	-25.7%
COc1ccc(C(=O)Nc2ccc(S(=O)(=O)NC(C)=O)cc2)cc1[N+](=O)[O-]	-17.6%	15.5%	29.3%	50.1µM*	1.9%	-14.9%
